Experimental data taken from PubChem BioAssay AID1159580 (chemical genetic matrix, 2015).
Values joined by “and” are separate entries in the source; they are usually repeats but may differ in a detail not shown here. Identical values can stand only once. Out of some 5,500 compounds screened, about 2,000 (36%) were called active. Not shown: some 18% with an inconclusive outcome. Rule as the data show it: active = normalized growth mostly below about 0.91 (no sharp cut-off); inconclusive = no clear call, values can overlap the other calls; inactive = mostly above about 0.92. Some of the results follow.

Experiment: chemical genetic growth profiling, strain panel (AID 1159580);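 also: tested at 20 µM; growth read once vehicle control cultures reached saturation at 30 °C; 1 = growth at the plate median or of vehicle wells; lower values mean less growth of the strain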
Conditions: S. cerevisiae deletion strains, growth OD

Measured: normalized growth

COc1c2ccoc2cc2oc(C)cc(=O)c12
inactive: locus YAL021C, strain ccr4, active compounds read low 1 | locus YAL026C, strain drs2, active compounds read low 0.999 | locus YAL030W, strain snc1, active compounds read low 0.987 | locus YBL061C, strain skt5, active compounds read low 1 | locus YBR009C, strain hhf1, active compounds read low 0.993 | locus YBR021W, strain FUR4, active compounds read low 0.997 | locus YBR023C, strain chs3, active compounds read low 0.991 | locus YBR171W, strain sec66, active compounds read low 0.987 | locus YBR229C, strain ROT2, active compounds read low 0.948 | locus YBR231C, strain swc5, active compounds read low 0.99 | locus YBR279W, strain paf1, active compounds read low 0.995 | locus YCL011C, strain gbp2, active compounds read low 0.985 | locus YCL016C, strain dcc1, active compounds read low 0.979 | locus YCL029C, strain bik1, active compounds read low 0.98 | locus YCL069W, strain vba3, active compounds read low 1.01 | locus YCR088W, strain abp1, active compounds read low 0.99 | locus YDL005C, strain med2, active compounds read low 1 | locus YDL035C, strain GPR1, active compounds read low 0.972 | locus YDL040C, strain nat1, active compounds read low 1 | locus YDL074C, strain BRE1, active compounds read low 0.981 | locus YDL101C, strain DUN1, active compounds read low 0.96 | locus YDL134C, strain PPH21, active compounds read low 0.964 | locus YDL185W, strain tfp1, active compounds read low 0.971 | locus YDL192W, strain arf1, active compounds read low 0.945 | locus YDR001C, strain nth1, active compounds read low 0.997 | locus YDR069C, strain doa4, active compounds read low 1 | locus YDR101C, strain arx1, active compounds read low 1.02 | locus YDR137W, strain rgp1, active compounds read low 1 | locus YDR159W, strain sac3, active compounds read low 1.02 | locus YDR162C, strain NBP2, active compounds read low 0.905 | locus YDR195W, strain ref2 1.03 | locus YDR297W, strain sur2, active compounds read low 1 | locus YDR318W, strain mcm21, active compounds read low 0.945 | locus YDR334W, strain swr1, active compounds read low 1 | locus YDR335W, strain msn5, active compounds read low 1 | locus YDR388W, active compounds read low 0.996 | locus YDR392W, strain spt3, active compounds read low 0.961 | locus YDR502C, strain sam2, active compounds read low 0.966 | locus YEL003W, strain gim4, active compounds read low 1 | locus YEL037C, strain rad23, active compounds read low 1 | locus YEL061C, strain CIN8 (second series), active compounds read low 0.997 | locus YEL061C, strain CIN8, active compounds read low 0.975 | locus YER015W, strain faa2, active compounds read low 0.997 | locus YER016W, strain bim1, active compounds read low 0.996 | locus YER110C, active compounds read low 0.972 | locus YER111C, strain swi4, active compounds read low 0.985 | locus YER155C, strain BEM2 (second series), active compounds read low 0.999 | locus YER155C, strain BEM2, active compounds read low 1 | locus YER167W, strain BCK2, active compounds read low 0.98 | locus YFR010W, strain ubp6, active compounds read low 0.985 | locus YGL078C, strain dbp3, active compounds read low 0.999 | locus YGL086W, strain mad1, active compounds read low 1.05 | locus YGL167C, strain pmr1, active compounds read low 0.997 | locus YGL173C, strain kem1, active compounds read low 0.984 | locus YGL227W, strain vid30, active compounds read low 0.986 | locus YGL240W, strain doc1, active compounds read low 1.01 | locus YGL248W, strain PDE1, active compounds read low 0.928 | locus YGL253W, strain hxk2, active compounds read low 0.988 | locus YGR078C, strain PAC10, active compounds read low 0.922 | locus YGR135W, strain pre9, active compounds read low 0.914 | locus YGR252W, strain gcn5, active compounds read low 0.912 | locus YHR013C, strain ard1, active compounds read low 0.993 | locus YHR027C, strain rpn1, active compounds read low 0.995 | locus YHR030C, strain SLT2, active compounds read low 0.987 and 1.04 | locus YHR079C, strain IRE1 (second series), active compounds read low 1 | locus YHR079C, strain IRE1, active compounds read low 1.04 | locus YHR094C, strain hxt1, active compounds read low 0.978 | locus YHR129C, strain ARP1, active compounds read low 0.981 | locus YHR142W, strain chs7, active compounds read low 0.971 | locus YHR200W, strain rpn10, active compounds read low 0.953 | locus YIL066C, strain RNR3, active compounds read low 0.971 | locus YIL073C, strain SPO22, active compounds read low 0.936 | locus YIL125W, strain kgd1, active compounds read low 1 | locus YIR030C, strain dcg1, active compounds read low 0.995 | locus YJL092W, strain hpr5, active compounds read low 0.993 | locus YJL095W, strain BCK1 (second series), active compounds read low 0.999 | locus YJL095W, strain BCK1, active compounds read low 0.884 and 1.03 | locus YJL115W, strain asf1, active compounds read low 1.01 | locus YJL129C, strain trk1, active compounds read low 1.01 | locus YJL134W, strain LCB3, active compounds read low 0.985 | locus YJL154C, strain vps35, active compounds read low 1.01 | locus YJL164C, strain tpk1, active compounds read low 0.989 | locus YJL166W, strain qcr8, active compounds read low 0.984 | locus YJL168C, strain set2, active compounds read low 1 | locus YJL187C, strain SWE1 (second series), active compounds read low 0.947 | locus YJR043C, strain POL32, active compounds read low 0.97 | locus YJR066W, strain TOR1, active compounds read low 0.993 | locus YJR075W, strain HOC1, active compounds read low 0.955
